{"source": "PubChem BioAssay (NCATS)", "note": "Records with an inconclusive call do not appear. Activity calls are given as the source filed them. Calls follow the shape of the full dose curve; tested in HEK293 reporter line. % is scaled to controls: 0 for no effect and ±100 for the full control effect."}
{"assay": "qHTS for Inhibitors of the Functional Ribonucleoprotein Complex (vRNP) of Lassa (LASV) Arenavirus: Viability assay - alamar blue signal for LASV Primary Screen (AID 1347083); also: nearly all actives have a fitted effect of over 80% in size", "details": "cell viability, alamar blue fluorescence (LASV minigenome counter-screen); series mostly up to 57.5 µM; activity change, negative = reduced viability: at the top concentration"}
{"smiles": "Cc1cc2c(cc1S(N)(=O)=O)S(=O)(=O)CCC2", "activity change, negative = reduced viability": "-6.35% (inactive)"}
{"smiles": "Cc1ccsc1/C=C/C1=NCCCN1C", "activity change, negative = reduced viability": "4.64% (inactive)"}
{"smiles": "C[C@H]1O[C@@H](n2cc(F)c(=O)[nH]c2=O)[C@H](O)[C@@H]1O", "activity change, negative = reduced viability": "-0.164% (inactive)"}
{"smiles": "CN(CC1(C)CCCO1)S(=O)(=O)c1ccc(Cl)c(S(N)(=O)=O)c1", "note": "(stereo not drawn)", "activity change, negative = reduced viability": "8.76% (inactive)"}
{"smiles": "CCCc1nn(C)c2c(=O)[nH]c(-c3cc(S(=O)(=O)N4CCN(C)CC4)ccc3OCC)nc12", "Potency": "inactive"}
{"smiles": "O=C(O)c1ccccc1Nc1cccc(C(F)(F)F)c1", "activity change, negative = reduced viability": "8.36% (inactive)"}
{"smiles": "CS(=O)(=O)c1ccc([C@@H](O)[C@@H](CO)NC(=O)C(Cl)Cl)cc1", "activity change, negative = reduced viability": "-19% (inactive)"}
{"smiles": "Cc1scc2c1N(C(=O)CN1CCN(C)CC1)c1ccccc1NC2=O", "Potency": "inactive"}
{"smiles": "CC(=O)O[C@@H]1CC2C3CCc4cc(OC(=O)c5ccccc5)ccc4C3CCC2(C)[C@H]1OC(C)=O", "note": "(stereo partly drawn)", "activity change, negative = reduced viability": "4.76% (inactive)"}
{"smiles": "CCCCCC=CCC=CCCCCCCCC(=O)OCC", "activity change, negative = reduced viability": "-0.177% (inactive)"}
{"smiles": "C[N+]1(C)[C@@H]2CC(OC(=O)[C@H](CO)c3ccccc3)C[C@H]1[C@@H]1O[C@@H]12", "note": "(stereo partly drawn)", "activity change, negative = reduced viability": "-1.64% (inactive)"}
{"smiles": "CC(C(=O)O)c1ccc2c(c1)[nH]c1ccc(Cl)cc12", "note": "(stereo not drawn)", "activity change, negative = reduced viability": "21.1% (inactive)"}
{"smiles": "O=C(O)c1[nH]n(-c2ccc(S(=O)(=O)O)cc2)c(=O)c1N=Nc1ccc(S(=O)(=O)O)cc1", "activity change, negative = reduced viability": "3.09% (inactive)"}
{"smiles": "Cc1ncc(CO)c(CN)c1O", "activity change, negative = reduced viability": "9.73% (inactive)"}
{"smiles": "CNCCCC12CCC(c3ccccc31)c1ccccc12", "Potency": "inactive"}
{"smiles": "C/C(=C(\\CCO)SS/C(CCO)=C(\\C)N(C=O)Cc1cnc(C)nc1N)N(C=O)Cc1cnc(C)nc1N", "activity change, negative = reduced viability": "3.91% (inactive)"}
{"smiles": "NC1CCN(c2cccc(Cl)n2)CC1", "Potency": "inactive"}
{"smiles": "CCC[C@@H]1C[C@@H](C(=O)N[C@@H]([C@H]2O[C@H](SC)[C@H](O)[C@@H](O)[C@H]2O)[C@@H](C)O)N(C)C1", "Potency": "inactive"}
